Molecules are shown by their SMILES. Results filed as inconclusive are left out. Where a call stands in place of a potency, no number is given. Active and inactive are the calls of the source. The call rests on the fitted dose curve.
Potency means the concentration at half of the fitted maximal effect.

A short description of the assay: p53 small molecule agonists, cell-based qHTS assay: qHTS cell viability counter screen (AID 1963581). Further: nearly all actives have a fitted effect of over 45% in size. The conditions noted are these: p53RE-bla HCT-116 viability, ATP luminescence, 16 h; series mostly up to 66 µM. In short, it runs like this:
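Cells: HCT-116 with p53 response element-driven beta-lactamase. Treatment: 16 h, 37 C, compounds in DMSO. Read: CellTiter-Glo luminescence after 30 min RT.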
As to `COc1cc(C)nc(-n2nc(C)cc2OC)n1`, the Potency entry is “inactive”.
With `C=C1C(=C/C=C2\CCC[C@]3(C)[C@@H]([C@H](C)/C=C/[C@@H](O)C4CC4)CC[C@@H]23)C[C@@H](O)C[C@@H]1O` the entry was “inactive”; with `COc1c2occc2cc2ccc(=O)oc12`, “inactive”; with `O=P(c1ccccc1)(c1ccccc1)c1ccccc1`, “inactive”.
In the case of `Nc1cccc2c(N)cccc12` it was 0.646 µM (active); in that of `Cc1cnc(C(=O)NCCc2ccc(S(=O)(=O)NC(=O)NC3CCCCC3)cc2)cn1`, “inactive”.
With `CNCC[C@H](Oc1cccc2ccccc12)c1cccs1` the entry was “inactive”; with `CC1(C)CCC[C@]2(C)[C@H]3CCO[C@]3(C)CC[C@@H]12`, “inactive”; with `O=C(NCC(O)CO)c1c(I)c(C(=O)NCC(O)CO)c(I)c(N(CCO)C(=O)CO)c1I` (stereo not drawn), “inactive”.
For `S=P(N1CC1)(N1CC1)N1CC1`, the Potency entry is “inactive”.
In the case of `Cc1c(C)n(Cc2ccccc2)c2ccc(C(=O)OCCN(C)C)cc12` it was “inactive”; in that of `C=C(C)C(=O)OCC(O)COc1ccc(C(C)(C)c2ccc(OCC(O)COC(=O)C(=C)C)cc2)cc1` (stereo not drawn), “inactive”.
With `COc1cc(Cl)c(OC)cc1N` the entry was “inactive”; with `CC(C)(C)c1ccc(C(=O)CCCN2CCC(OC(c3ccccc3)c3ccccc3)CC2)cc1`, 11.2 µM (active).
In the case of `O=[N+]([O-])c1cc([N+](=O)[O-])c2ccc(S(=O)(=O)O)cc2c1O` it was “inactive”; in that of `COc1ccc2cc([C@H](C)C(=O)O)ccc2c1`, “inactive”; in that of `CN1[C@@H]2CC(OC(=O)[C@H](CO)c3ccccc3)C[C@H]1[C@@H]1O[C@@H]12` (stereo partly drawn), “inactive”.
Regarding `CCCCOC(=O)c1ccccc1C(=O)OCC(CC)CCCC` (stereo not drawn), the Potency result was “inactive”.
With `CN1CCC(N(Cc2cccs2)c2ccccc2)CC1` the entry was “inactive”; with `CN(C)CCOC(c1ccccc1)c1ccccc1`, “inactive”; with `CCOC(=O)CC(=O)C(=O)OCC`, “inactive”.
With `COc1cc([C@@H]2c3cc4c(cc3[C@@H](O[C@@H]3O[C@@H]5CO[C@@H](C)O[C@H]5[C@H](O)[C@H]3O)[C@H]3COC(=O)[C@H]23)OCO4)cc(OC)c1O` the entry was “inactive”; with `Cc1nc(-c2ccccn2)ncc1C(=O)Nn1cc(C)c2cc(F)ccc21`, “inactive”.
On to `COCCOC`, for which the Potency is 2.75 µM (active).
As for `COC(=O)[C@H]1[C@H]2C[C@@H]3c4[nH]c5cc(OC)ccc5c4CCN3C[C@H]2C[C@@H](OC(=O)/C=C/c2ccc(O)c(OC)c2)[C@@H]1OC`, the Potency result was “inactive”.
As to `CC(C)(C(=O)O)c1ccc(C(O)CCCN2CCC(C(O)(c3ccccc3)c3ccccc3)CC2)cc1` (stereo not drawn), the Potency entry is “inactive”.
In the case of `CCN(CC)CCCC(C)Nc1c2ccc(Cl)cc2nc2ccc(OC)cc12` (stereo not drawn) it was “inactive”; in that of `CN1CCN(CCCN2c3ccccc3Sc3ccc(S(=O)(=O)N(C)C)cc32)CC1`, “inactive”.
